# Laboratory results as given in PubChem BioAssay.
# Calls of active or inactive are those of the source.
# Assays:
# [1] = binders of probe aFSTL3 on microarray, primary screen, stem cell growth factor project, biochemical, small-molecule microarray, fluorescence 635/667 (AID 1064); details: higher = more signal;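 note: measures binding of the biotinylated anti-FSTL3 antibody to printed compounds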
# [2] = binders from COS7 lysate, DM2A8 probe, primary screen, torsin A project, cell lysate, small-molecule microarray, fluorescence 635/667 (AID 1065); details: higher = more signal, COS7 lysate expressing mutant human TOR1A
# [3] = binders of probe aFGF2 on microarray, primary screen, stem cell growth factor project, biochemical, small-molecule microarray, fluorescence 635/667 (AID 1067); details: higher = more signal;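 note: measures binding of biotinylated aFGF2 protein to printed compounds on slides; z-score merges feature fluorescence and signal-to-noise across triplicate slides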
# [4] = binders of probe aFGF10 on microarray, primary screen, stem cell growth factor project, biochemical, small-molecule microarray, fluorescence 635/667 (AID 1071); details: higher = more signal;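 note: score merges 667 nm spot intensity and signal to noise from triplicate slides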
# [5] = molecular target: Neurogenic locus notch homolog protein 2 (Homo sapiens) (UniProt Q04721); assay: Notch2 binders on small-molecule microarrays, primary screen, biochemical, small-molecule microarray, 635 nm fluorescence, stem cell growth factors (AID 1073); details: Notch2 binding, higher = more signal
# [6] = molecular target: Pro-neuregulin-1, membrane-bound isoform (Homo sapiens) (UniProt Q02297); assay: NRG1 binders on small-molecule microarrays, primary screen, psychiatric disease protein project, biochemical, small-molecule microarray, fluorescence 635/667 (AID 1075); details: NRG1 binding, 635 nm fluorescence, higher = more signal;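 note: score combines 667 nm spot fluorescence with signal to noise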
# [7] = system: Neuregulin-1 EGF-like domain; assay: binders of neuregulin-1 EGF-like domain, primary screen, biochemical, small-molecule microarray, 635 nm fluorescence (AID 1081); details: small-molecule microarray binding, higher = more signal;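 note: binding of the protein to compounds printed on small-molecule microarray slides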
# [8] = FRG1 promoter luciferase signal modulators, primary screen, FRG1 inhibition for FSHD, cell-based, C2C12 myotubes, firefly/Renilla luciferase, luminescence (AID 1084); details: higher = more signal, called active from +8 up or from −8 down
# [9] = binders of probe aFST on microarray, primary screen, stem cell growth factor project, biochemical, small-molecule microarray, fluorescence 635/667 (AID 1086); details: higher = more signal;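 note: score merges 667 nm fluorescence with signal-to-noise of each printed compound spot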
# [10] = binders of probe aHhip on microarray, primary screen, stem cell growth factor project, biochemical, small-molecule microarray, fluorescence 635/667 (AID 1087); details: higher = more signal;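 note: score merges spot fluorescence at 667nm with spot signal to noise ratio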
# Sequence of Pro-neuregulin-1, membrane-bound isoform (Homo sapiens) (Q02297 whole entry, looked up, the tested form may be a part, canonical isoform): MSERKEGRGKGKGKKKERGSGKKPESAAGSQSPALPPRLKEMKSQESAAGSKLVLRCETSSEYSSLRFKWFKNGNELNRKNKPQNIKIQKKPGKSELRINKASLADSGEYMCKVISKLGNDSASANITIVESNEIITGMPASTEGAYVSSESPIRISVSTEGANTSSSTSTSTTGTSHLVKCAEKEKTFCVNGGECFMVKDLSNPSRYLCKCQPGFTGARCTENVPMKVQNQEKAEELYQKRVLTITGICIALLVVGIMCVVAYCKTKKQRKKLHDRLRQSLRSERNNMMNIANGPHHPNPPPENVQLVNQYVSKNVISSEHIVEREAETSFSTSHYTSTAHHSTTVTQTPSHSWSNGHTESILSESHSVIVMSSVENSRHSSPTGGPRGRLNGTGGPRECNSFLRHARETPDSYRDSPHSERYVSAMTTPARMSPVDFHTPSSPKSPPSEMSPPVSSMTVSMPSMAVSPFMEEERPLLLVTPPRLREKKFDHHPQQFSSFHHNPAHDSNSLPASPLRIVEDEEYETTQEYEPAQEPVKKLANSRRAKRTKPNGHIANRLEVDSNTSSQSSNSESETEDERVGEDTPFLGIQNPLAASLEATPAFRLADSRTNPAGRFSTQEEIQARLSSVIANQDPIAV
# Sequence of Neurogenic locus notch homolog protein 2 (Homo sapiens) (Q04721 whole entry, looked up, canonical isoform): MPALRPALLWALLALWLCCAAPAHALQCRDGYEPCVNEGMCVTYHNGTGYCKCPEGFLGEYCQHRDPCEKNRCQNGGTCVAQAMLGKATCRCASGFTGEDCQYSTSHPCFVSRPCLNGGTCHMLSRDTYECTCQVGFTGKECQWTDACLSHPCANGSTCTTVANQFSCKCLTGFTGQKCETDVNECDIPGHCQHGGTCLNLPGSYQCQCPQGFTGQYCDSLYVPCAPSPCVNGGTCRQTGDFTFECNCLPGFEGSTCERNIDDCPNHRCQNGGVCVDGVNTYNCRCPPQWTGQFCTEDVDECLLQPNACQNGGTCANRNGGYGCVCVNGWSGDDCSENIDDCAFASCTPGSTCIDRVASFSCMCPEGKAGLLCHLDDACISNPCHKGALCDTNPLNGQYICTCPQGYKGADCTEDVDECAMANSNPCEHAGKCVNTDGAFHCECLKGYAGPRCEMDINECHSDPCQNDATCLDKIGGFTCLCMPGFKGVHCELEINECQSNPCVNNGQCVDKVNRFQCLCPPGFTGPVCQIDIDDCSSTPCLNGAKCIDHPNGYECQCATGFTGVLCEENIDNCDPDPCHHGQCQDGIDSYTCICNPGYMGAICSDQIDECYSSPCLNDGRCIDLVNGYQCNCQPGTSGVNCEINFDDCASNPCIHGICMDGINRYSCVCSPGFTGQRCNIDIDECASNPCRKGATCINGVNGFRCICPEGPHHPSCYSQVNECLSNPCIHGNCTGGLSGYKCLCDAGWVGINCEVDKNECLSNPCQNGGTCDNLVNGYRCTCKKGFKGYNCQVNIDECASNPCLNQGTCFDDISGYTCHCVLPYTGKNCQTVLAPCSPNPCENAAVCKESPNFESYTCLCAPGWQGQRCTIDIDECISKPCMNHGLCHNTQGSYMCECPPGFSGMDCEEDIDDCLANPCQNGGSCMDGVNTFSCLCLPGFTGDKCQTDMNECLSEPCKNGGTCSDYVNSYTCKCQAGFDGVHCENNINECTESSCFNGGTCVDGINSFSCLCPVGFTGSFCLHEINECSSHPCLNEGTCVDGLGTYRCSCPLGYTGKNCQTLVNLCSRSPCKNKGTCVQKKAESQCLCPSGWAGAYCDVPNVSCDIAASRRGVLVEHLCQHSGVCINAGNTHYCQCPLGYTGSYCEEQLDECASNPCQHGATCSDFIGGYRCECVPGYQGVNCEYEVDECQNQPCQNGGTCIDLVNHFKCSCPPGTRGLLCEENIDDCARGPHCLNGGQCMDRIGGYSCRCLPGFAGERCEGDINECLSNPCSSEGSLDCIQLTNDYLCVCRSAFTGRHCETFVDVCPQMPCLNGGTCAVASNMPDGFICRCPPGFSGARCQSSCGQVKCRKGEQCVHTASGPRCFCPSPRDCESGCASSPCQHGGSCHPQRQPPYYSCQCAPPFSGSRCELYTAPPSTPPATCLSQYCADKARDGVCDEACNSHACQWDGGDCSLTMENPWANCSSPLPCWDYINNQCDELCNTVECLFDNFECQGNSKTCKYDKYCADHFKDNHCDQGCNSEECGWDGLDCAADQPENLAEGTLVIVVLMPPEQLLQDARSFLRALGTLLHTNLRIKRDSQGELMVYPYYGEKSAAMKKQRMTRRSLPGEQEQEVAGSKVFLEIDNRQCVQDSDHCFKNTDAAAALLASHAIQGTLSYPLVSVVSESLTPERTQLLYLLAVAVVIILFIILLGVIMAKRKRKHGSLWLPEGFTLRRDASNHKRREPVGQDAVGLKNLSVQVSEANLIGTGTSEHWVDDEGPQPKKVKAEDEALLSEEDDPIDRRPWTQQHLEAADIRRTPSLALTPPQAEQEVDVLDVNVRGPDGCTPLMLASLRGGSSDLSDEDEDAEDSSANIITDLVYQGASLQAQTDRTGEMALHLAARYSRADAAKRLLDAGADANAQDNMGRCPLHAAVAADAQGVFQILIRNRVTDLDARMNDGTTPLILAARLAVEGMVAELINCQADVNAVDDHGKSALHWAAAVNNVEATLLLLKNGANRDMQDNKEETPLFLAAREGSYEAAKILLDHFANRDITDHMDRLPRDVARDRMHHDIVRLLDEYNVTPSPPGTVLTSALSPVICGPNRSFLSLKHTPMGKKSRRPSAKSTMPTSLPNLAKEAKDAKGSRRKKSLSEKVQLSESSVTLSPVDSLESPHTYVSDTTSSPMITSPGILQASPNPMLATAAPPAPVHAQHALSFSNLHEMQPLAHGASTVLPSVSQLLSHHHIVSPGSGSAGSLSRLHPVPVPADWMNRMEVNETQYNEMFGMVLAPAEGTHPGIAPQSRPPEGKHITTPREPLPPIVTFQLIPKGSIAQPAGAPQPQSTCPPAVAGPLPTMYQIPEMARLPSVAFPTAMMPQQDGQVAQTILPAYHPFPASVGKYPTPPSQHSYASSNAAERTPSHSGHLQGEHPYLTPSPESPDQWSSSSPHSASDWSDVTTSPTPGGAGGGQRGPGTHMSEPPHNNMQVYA
Structure (SMILES),composite z-score [1],composite z-score [2],composite z-score [3],composite z-score [4],composite z-score [5],composite z-score [6],composite z-score [7],z-score [8],composite z-score [9],composite z-score [10]
CO[C@@H]1COC(=O)[C@@H]2CCCN2C(=O)[C@@H](C)COC(=O)CC=C[C@H]1C,-0.776,0.313,-0.122,0.397,0.5,0.0187,1.02,0.719 (inactive),0.271,0.607
CCCNC(=O)OC[C@H]1O[C@H](CCON=C(C)CCC(=O)OC[C@H]2O[C@H](c3ccccc3)C=C[C@@H]2Oc2ccc(OC)cc2)C=C[C@@H]1Oc1ccc(OC)cc1,-0.302,0.21,-0.127,-0.178,-0.843,-0.311,-0.731,0.862 (inactive),0.0494,-0.0618
O=c1n(Cc2cc3c(cc2Cl)OCO3)c(=O)n2n1CC[C@@H]1C(=NOC[C@@H](O)COCc3ccco3)[C@H]3O[C@H]3[C@@H](O)[C@@H]12,-0.247,0.28,-0.0878,0.217,0.169,-0.112,0.0421,0.0388 (inactive),-0.142,0.0398
COc1ccc(O[C@H]2C=C[C@@H](c3ccccc3)O[C@@H]2CON=C2[C@H]3CCn4c(=O)n(-c5ccccc5)c(=O)n4[C@H]3[C@H](O)[C@@H]3O[C@H]23)cc1,-0.135,0.451,-0.0973,0.372,1.24,0.238,0.63,-0.243 (inactive),0.358,0.197
CO[C@H]1COC(=O)[C@H](C)NC(=O)[C@@H](C)COC(=O)[C@H]2CCCN2C(=O)CC=C[C@H]1C,-0.403,1.06,-0.216,0.347,0.338,-0.499,0.175,-0.345 (inactive),-0.0694,-0.179
O=C1C=C[C@@H](O)[C@@H]2[C@@H]3C(=O)N(C[C@@H]4CCCO4)C(=O)[C@@H]3CC[C@@H]12,-0.518,0.0078,-0.103,0.458,0.141,-0.0326,0.691,-0.241 (inactive),0.041,-0.136
C#CCCCON=C1C[C@@H](O)[C@@H](O)[C@@H]2[C@@H]3C(=O)N(c4ccc(F)cc4F)C(=O)[C@@H]3CC[C@H]12,-0.381,0.872,-0.0788,0.216,0.342,0.454,0.765,-1.17 (inactive),0.326,0.0373
CO[C@@H]1COC(=O)CC=C[C@H](C)[C@H](OC)COC(=O)[C@H](C)NC(=O)CC=C[C@H]1C,-0.729,1.42,-0.132,-0.267,-0.316,-0.63,0.347,-0.175 (inactive),0.0458,-0.0491
CO[C@H]1COC(=O)CC=C[C@H](C)[C@@H](OC)COC(=O)[C@H](C)COC(=O)CC=C[C@@H]1C,-0.687,1.34,-0.223,-0.562,-0.407,-0.785,-0.142,-0.387 (inactive),-0.176,0.0722
CC(C)CON=C1C[C@@H](O)[C@@H](O)[C@@H]2[C@@H]3C(=O)N(c4ccc(F)cc4F)C(=O)[C@@H]3CC[C@H]12,-0.337,1.29,-0.214,0.269,0.737,0.668,1.23,-0.858 (inactive),0.803,0.111
COC(=O)CC=C[C@@H](C)[C@@H](C=NO[C@H](C)c1cn([C@H](CO)Cc2ccccc2)nn1)OC,-0.42,0.44,-0.0867,0.257,-0.0484,-0.0545,0.516,0.0621 (inactive),0.0782,0.189
CC[C@@H](c1ccccc1)n1c(=O)n2n(c1=O)[C@H]1[C@H](O)[C@@H]3O[C@@H]3C(=O)[C@H]1CC2,-0.66,-0.283,-0.103,0.335,0.395,-0.0023,-0.088,0.327 (inactive),0.0182,0.0373
CO[C@H]1COC(=O)CC=C[C@@H](C)[C@H](OC)COC(=O)[C@@H]2CCCN2C(=O)CC=C[C@@H]1C,-0.479,2.11,-0.17,-0.0728,-0.162,-0.591,0.87,-0.273 (inactive),0.374,-0.169
C=CC[C@@H]1C=C[C@H](ON=C2[C@H]3CCn4c(=O)n(-c5ccccc5)c(=O)n4[C@H]3[C@H](O)[C@@H]3O[C@H]23)[C@@H](CO)O1,-0.356,0.189,-0.065,0.274,0.502,0.19,0.0586,-0.299 (inactive),0.0716,0.104
C=CC[C@@H]1C=C[C@H](ON=C[C@@H](C)[C@H](OCc2ccccc2)C(C)C)[C@@H](CO)O1,-0.227,-0.14,0.342,-0.433,-1.1,-0.241,-0.255,0.715 (inactive),-0.0578,-0.0618
CCCNC(=O)OC[C@H]1O[C@H](CCON=C(C)CCN2CCCc3nc(C)c(C)cc32)C=C[C@@H]1Oc1ccc(OC)cc1,-0.0324,-0.0773,-0.0611,0.552,0.661,0.639,0.685,-0.46 (inactive),0.504,-0.0994
CCN1C(=O)[C@H]2[C@H]3[C@H](O)[C@H](O)CC(=NOC[C@H]4O[C@H](c5ccccc5)C=C[C@@H]4Oc4ccc(OC)cc4)[C@@H]3CC[C@H]2C1=O,-0.0474,0.174,0.0338,0.999,0.887,0.488,0.953,0.52 (inactive),0.0352,0.351

Structure (SMILES),composite z-score [1],composite z-score [2],composite z-score [3],composite z-score [4],composite z-score [5],composite z-score [6],composite z-score [7],z-score [8],composite z-score [9],composite z-score [10]
COC(=O)[C@@H]1CC[C@H](C)[C@@H](c2ccc(C)cc2)N1C(=O)c1ccc(C=NO[C@H](C)c2cn([C@@H]3COC[C@H]3O)nn2)cc1,-0.591,-0.314,-0.0459,0.515,1.14,0.122,0.972,0.191 (inactive),0.165,-0.124
CO[C@H]1COC(=O)[C@@H](C)COC(=O)[C@@H](OCc2ccccc2)C=C[C@@H]1C,-0.133,-0.606,-0.121,0.206,-0.663,-0.297,-0.546,-0.412 (inactive),-0.155,0.0277
CCOC(=O)[C@H](Cc1ccccc1)NC(=O)CCC1CC(OC(=O)NCc2cccc3ccccc23)CC2(CCCC(COC(=O)NCC(c3ccccc3)c3ccccc3)O2)O1 (stereo not given in full),-0.222,0.578,-0.0753,0.326,0.928,0.301,1.04,0.631 (inactive),0.329,-0.169
C=COC[C@@H]1CN2[C@@H](CC[C@@H](C)[C@@H]2c2ccc(Br)cc2)C(=O)O1,-0.154,0.436,-0.158,-0.134,-0.898,-0.0605,0.673,0.151 (inactive),-0.171,0.643
CCO[C@H](c1cc(OC)cc([N+](=O)[O-])c1OC)[C@H](C)C=CCC(=O)OC,-0.413,0.13,-0.22,-0.0567,-0.3,-0.264,-0.997,0.157 (inactive),-0.185,-0.479
COC(=O)[C@@H]1CC[C@@H](C)[C@H](c2ccc(Br)cc2)N1,-0.364,-0.0471,-0.163,0.321,0.0422,-0.303,-0.356,-1.02 (inactive),-0.199,-0.184
CCOC(=O)[C@H](Cc1ccccc1)NC(=O)CCC1CC(OC(=O)NCCc2ccc(F)cc2)CC2(CCCC(COC(=O)NCCc3ccccc3OC)O2)O1 (stereo not given in full),-0.582,0.238,-0.0592,0.82,0.879,0.729,1.22,0.865 (inactive),0.759,-0.134
CC(C)(C)N1C(=O)[C@H]2[C@H]3[C@H](O)[C@H](O)CC(=O)[C@@H]3CC[C@H]2C1=O,1.64,0.0227,-0.156,0.673,0.259,-0.404,0.304,-0.255 (inactive),0.723,-0.0645
CC(=O)Nc1ccc([C@@H]2N[C@H](C(=O)O)CC[C@H]2C)cc1,-0.508,0.301,-0.135,0.426,0.785,0.0589,0.151,0.564 (inactive),0.296,-0.0618
COC(=O)[C@H]1O[C@@H](c2c(OC)c(OC)c(C)c(OC)c2OC)[C@H](C)[C@@H](O)[C@H]1C,-0.341,0.499,0.0066,0.915,1.06,0.368,0.741,-0.204 (inactive),0.224,-0.0965
CCOC(=O)C1=NO[C@@]2(C=C(Br)C3(OCCCO3)[C@H]3O[C@H]32)C1,0.224,0.0735,-0.116,1.05,0.282,-0.467,0.646,0.0274 (inactive),0.248,0.0972
CC(CCC(=O)OC[C@H]1O[C@H](C#Cc2ccccc2)C=C[C@@H]1Oc1ccc(C)cc1)=NO[C@H](C)c1cn([C@H](CO)Cc2ccccc2)nn1,-0.544,-0.0618,-0.122,0.191,0.369,0.527,0.529,0.546 (inactive),0.337,-0.211
O=C1[C@H]2[C@H]3[C@H](O)[C@H](O)CC(=NOCc4ccccc4)[C@H]3CC[C@H]2C(=O)N1Cc1ccc2c(c1)OCO2,-0.537,0.239,-0.172,0.315,0.306,0.273,0.278,0.0017 (inactive),0.0418,-0.0003
CCC=CCCC(OC(=O)c1ccc(Br)cc1)C1=CCCCC1=O (stereo not given),0.122,0.333,0.543,-0.0363,-0.164,0.714,0.878,0.796 (inactive),0.336,0.0826
COC(=O)CC=C[C@@H](C)[C@@H](C=NO[C@@H](C)c1cn([C@H](CO)Cc2ccccc2)nn1)NS(=O)(=O)c1ccc(C)cc1,-0.315,0.712,-0.161,0.166,0.0829,-0.0443,0.75,-1.1 (inactive),0.279,0.251
O=C1[C@H]2[C@H]3[C@H](O)[C@H](O)CC(=NOC[C@@H](O)COCc4ccco4)[C@@H]3CC[C@H]2C(=O)N1C[C@@H]1CCCO1,-0.861,2.29,-0.213,-0.32,-0.323,-0.271,1.22,-0.218 (inactive),-0.14,0.0139
